In PubChem BioAssay AID488890 (Southern Research Specialized Biocontainment Screening …, 2010):
The whole screen tested about 320,000 compounds, of which about 1,300 (0.41%) were called active. Not shown: some 3% with an inconclusive outcome. No rule for the calls is given here. These entries were drawn from the full list. Entries with a potency or affinity are not part of this list.

assay: growth inhibition of non-replicating M. tuberculosis (AID 488890); details: Mycobacterium tuberculosis non-replicating, at 25 µM, stronger effect = higher value;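 also: plate controls were DMSO cells for no effect and high antibiotic wells for full effect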

| Structure (SMILES) | inhibition [%] |
| --- | --- |
| CCCCC(NC(=O)c1ccc(Cl)cc1)C(=O)O (stereo not drawn) | -0.66 |
| O=C(C[n+]1cccc(CNC(=O)c2ccc(OC(F)F)cc2)c1)Nc1ccccc1Cl | 7.02 |
| O=C(c1ccc([N+](=O)[O-])cc1)N1CCN(Cc2ccccc2[N+](=O)[O-])CC1 | 12.7 |
| COc1ccc(C2C(C(=O)NCCN3CCOCC3)c3ccccc3C(=O)N2C2CCCCC2)cc1 (stereo not drawn) | 28.1 |
| O=C(/C=C/NCc1cccnc1)c1ccc(Br)cc1 | 77.9 |
| COc1cc(NC(=O)CSc2nc(=O)n(CCN3CCOCC3)c3c2CCC3)cc(OC)c1 | 1.82 |
| O=C(C1CCCN1S(=O)(=O)c1cccc2nsnc12)N1CCN(c2ccc(F)cc2)CC1 (stereo not drawn) | -10 |
| COc1ccc(N(CC(=O)Nc2ccc(F)c(Cl)c2)S(=O)(=O)c2c(C)noc2C)cc1 | 19.1 |
| CCc1noc(C)c1C(=O)OC(C)C(=O)c1c(C)[nH]c2ccccc12 (stereo not drawn) | 26.3 |
| Cc1cnc(C(=O)OC(C)C(=O)c2c(C)[nH]c3ccccc23)cn1 (stereo not drawn) | 12.1 |
| CCN(CC)C(=O)CSc1nnc(-c2ccco2)o1 | 18.1 |
| CCCOc1ccc(C(=O)CCNc2cccc(Cl)c2)cc1 | 74.8 |
| Cc1cccc(OCCn2cccc2/C=C2/C(=O)NC(=O)N(Cc3ccco3)C2=O)c1 | 49.4 |
| O=C1NC(=O)N(Cc2ccco2)C(=O)/C1=C/c1cccn1CCOc1ccccc1Cl | 62.6 |
| O=C(NCCCOc1cccc(CN2CCCCC2)c1)c1ccc(Cl)c(Cl)c1 | 56.6 |
| COc1cccc(Nc2nc(C)cc(C)c2C(N)=O)c1 | -12.4 |
| COc1ccc2cc(CN(Cc3cccs3)Cc3nnnn3Cc3ccccc3)c(=O)[nH]c2c1 | 27.5 |
| Cc1[nH]n(-c2ccccc2)c(=O)c1C(=O)c1cccc(F)c1 | 69 |
| Cc1[nH]n(-c2ccccc2)c(=O)c1C(=O)c1ccc([N+](=O)[O-])cc1 | 16.4 |
| Cc1cccc[n+]1CC(=O)/C=C1\N(C)c2ccccc2C1(C)C | -1.75 |
| COc1ccc(CN2CCC(n3nccc3NC(=O)C3CC3)CC2)c(OC)c1OC | -1.17 |
| O=S(=O)(NCCN1CCOCC1)c1cc(Cl)ccc1Cl | 10.9 |
| Cc1cc(C(=O)N/N=C/c2ccc(C)s2)n[nH]1 | 4.06 |

| Structure (SMILES) | inhibition [%] |
| --- | --- |
| Cc1cc(C(=O)N/N=C/c2cccc([N+](=O)[O-])c2O)n[nH]1 | 14.7 |
| Cc1ccsc1/C=N\NC(=O)c1cc(C(C)(C)C)[nH]n1 | 12.6 |
| CC(C)(C)c1cc(C(=O)N/N=C/c2ccc(-c3ccccc3[N+](=O)[O-])o2)n[nH]1 | 26.9 |
| Cc1c(C(=O)OCC[N+]2(C)CCCCC2)oc2ccccc12 | -0.02 |
| O=C(NCC(c1cccs1)N1CCOCC1)c1ccc([N+](=O)[O-])cc1 (stereo not drawn) | -4.42 |
| O=C(NCC(c1cccs1)N1CCOCC1)c1cccc([N+](=O)[O-])c1 (stereo not drawn) | 3.78 |
| CCOCCCN(C(=O)c1snc(C(N)=O)c1N)C(C(=O)NC1CCCC1)c1ccc(O)cc1 (stereo not drawn) | 12.3 |
| CCCN(Cc1nnc(-c2ccccc2Cl)o1)C(=O)c1oc2ccccc2c1C | -13.1 |
| O=C(C1=COCCO1)N(Cc1nnc(-c2ccccc2Cl)o1)C1CC1 | 2.01 |
| CCCN(Cc1nnc(-c2ccccc2Cl)o1)C(=O)c1cc2ccccc2o1 | 30.8 |
| O=C(c1ccc(Cl)s1)N(Cc1nnc(-c2ccccc2Cl)o1)C1CC1 | 31.8 |
| COc1ccc(S(=O)(=O)N2CCOC23CCN(S(=O)(=O)c2cc(C)ccc2OC)CC3)cc1 | 5.02 |
| CC(NC(=O)CC1Sc2ccccc2NC1=O)c1ccccc1 (stereo not drawn) | 0.31 |
| CCN(CC)C(=O)C(=O)N/N=C/c1ccc(C(=O)OC)cc1 | -0.1 |
| CCOc1cc2c(cc1OCC)C(c1ccc(C(=O)O)cc1)NCC2 (stereo not drawn) | -6.9 |
| N/C(=N/OC(=O)c1cccc([N+](=O)[O-])c1)c1cccc([N+](=O)[O-])c1 | 18.3 |
| Cc1cccc(C(=O)O/N=C(\N)c2cccc([N+](=O)[O-])c2)c1 | 75 |
| COc1ccc(C(CNC(=O)c2cccc(NC(=O)c3cccs3)c2)N2CCCC2)cc1 (stereo not drawn) | 27.7 |
| Cn1nc(-c2ccccn2)nc2c(=O)n(C)c(=O)nc1-2 | 74.7 |
| CCn1nc(-c2ccccc2)nc2c(=O)n(C)c(=O)nc1-2 | -28.8 |
| CC1(C)CN(c2ccc(Br)cc2Br)C1=O | 8.63 |
| CCOC(=O)N1CCN(S(=O)(=O)c2ccc(C(=O)N(CCCN(C)C)c3nc4cc(OC)ccc4s3)cc2)CC1 | 8.58 |
| OCc1ccc(O)c2ncccc12 | 26 |

| Structure (SMILES) | inhibition [%] |
| --- | --- |
| Oc1ccc(CNc2ccccc2F)c2cccnc12 | 38.5 |
| CCCn1c(C(C)Nc2nc(-c3ccc(C)cc3)cs2)nc2cc(Cl)c(Cl)cc21 (stereo not drawn) | 17.9 |
| COc1ccccc1NC(=O)Cn1cnc2sc(C(=O)Nc3cc(OC)c(OC)c(OC)c3)c(C)c2c1=O | -13 |
| Cc1ccc(NC(=S)N2CCC(NC(=O)C3CCCCC3)CC2)cc1C | -8.16 |
| Cc1nn(CC(=O)NCc2cc3ccccc3[nH]2)c(C)c1[N+](=O)[O-] | -11.5 |
| O=C(CNC(=O)c1ccco1)NCC(=O)OCc1ccc(C(=O)Oc2ccc(Cl)cc2)cc1 | 5.36 |
| O=C(Nc1ccc(OC(=O)c2ccco2)cc1)c1ccco1 | 53.6 |
| O=C(CNC(=O)c1ccco1)OCc1ccc(C(=O)c2ccccc2)cc1 | 74.7 |
| COC(=O)c1ccc(NC(=O)c2ccc(NC(=O)c3ccco3)cc2)cc1 | 9.4 |
| O=C(CCN1C(=O)/C(=C\c2ccccc2)SC1=S)NNC(=O)c1ccccc1O | -13.1 |
| CN(C)CCCNC1CS(=O)(=O)CC1O (stereo not drawn) | -14.7 |
| CCOC(=O)C1=C(C)NC2=C(C(=O)CC(C)(C)C2)C1c1ccc2c(c1)CCCN2C (stereo not drawn) | 58.9 |
| COCCN1C(=O)/C(=C/c2c(OC)cc(OC)cc2OC)C(=O)N(c2ccccc2)C1=O | 2.58 |
| Cc1cccc(NC(=O)CC(=O)Nc2cccc(C)c2)c1 | 17.8 |
| CCOC(=O)c1c(NC(C)=O)sc2c(OC)c(Br)ccc12 | 3.98 |
| CCOC(=O)c1c(NC(C)=O)sc2c(O)c(Br)ccc12 | 33.9 |
| Cc1onc(-c2c(F)cccc2Cl)c1C(=O)N(Cc1ccccc1)C(C)C | 7.25 |
| CC1CC(C)CN(S(=O)(=O)c2ccc3oc(=O)ccc3c2)C1 (stereo not drawn) | -8.91 |
| COC(=O)c1ccccc1NC(=O)CCCn1nc([N+](=O)[O-])cc1C | 1.55 |
| CC1CCC(NC(=O)c2cc3ccccc3cc2O)CC1 (stereo not drawn) | 38.1 |
| COC(=O)c1cc2c(C)c(C)c3ccccn3c-2c1C(=O)OC | 2.38 |
| CC(C)OC(=O)c1cccc2c1C(=O)c1ccccc1-2 | 1.02 |
